Measured values published in PubChem BioAssay AID588463 (National Center for Advancing Translational Sciences (NCATS), 2011).
The whole screen tested about 1,200 compounds, of which about 15 (1%) were called active. Inconclusive results (about 7%) are left out. The sample holds actives, similar compounds and a random draw of the others, so the mix is not that of the screen. Values without a mark were called inactive. Calls come from the whole dose curve; as a rule, active = well fitted activation curve with a large enough effect; inconclusive = small, poorly fitted or top-dose-only effect; inactive = flat fitted curve, though single readings scatter.

Biological target: Beta-2 adrenergic receptor (Homo sapiens) (UniProt P07550)
Test: qHTS assay of beta-arrestin-biased ligands of beta2-adrenergic receptor: Hit Validation;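 for activation: plate controls were DMSO for no effect and maximal isoproterenol or metaproterenol response for full effect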
Conditions: cell-based beta-arrestin recruitment to beta2AR; Potency: activation; series mostly up to 46.1 µM; activation: at the top concentration
Excerpt: The concept of biased agonism is an emerging concept of molecular pharmacology which proposes that seven transmembrane receptors (7TMRs) or G protein-coupled receptors (GPCRs), exist in multiple signaling conformations and complexes and that ligands (either agonists or antagonists) can induce signaling biased responses for distinct signal transduction cascades.
Furthermore, accumulating evidence over the last decade has drawn attention to a novel function of beta-arrestins as signal transducers that scaffold various signaling molecules upon activation of 7TMRs. […] This beta-arrestin-biased signaling presumably leads to distinct physiological outcomes from those by G protein activation.
Additionally, the active receptor conformations which […] on this beta-arrestin signaling are likely different from those activating G protein signaling
The goal of this screening project will be to discover and optimize novel beta-arrestin-biased ligands for beta2-AR signaling. A luminescent cell-based assay for beta2-AR-mediated agonism, known as the Tango assay, has been validated in which ligand binding of a recombinant beta2-AR and subsequent recruitment of a recombinant beta-arrestin lead to the release of the transcriptional activator tTA, which upregulates transcription of a tTA-responsive luciferase gene.
NIH Molecular Libraries Probe Production Network [MLPCN]
NIH Chemical Genomics Center [NCGC]
PI: Bryan Roth (UNC) and Bob Lefkowitz (Duke)
NCGC Assay Protocol Summary:
Tango cells were dispensed into white, solid, tissue-culture-treated 1536-well plates at 1500 cells/well in DMEM, containing 1% fetal bovine serum (FBS). Then, 23 nL of compounds or DMSO were delivered to each well using a pin tool. Plates were incubated at 37 degrees C, 5% CO2 for 18 hr. Then 2.5 uL luminescent substrate mix (in-house prepared: 150 mM Tris-Cl, pH 7.6, 3 mM MgCl2, 1% Triton X-100, 5 mM DTT, 0.5 mM CoA, 0.15 mM ATP, 0.44 mM D-luciferin, final concentrations) was added to each well. Plates were then incubated for 15 minutes at room temperature, and subsequently measured on a ViewLux plate reader for luminescent signal using a clear filter with a 10 second exposure and 2x binning. The %Activity was determined from the corrected luminescence values.
Concentration-response curves were fitted to the signals arising from the resulting luminescence. The concentration-effect curves were then classified based on curve quality (r2), response magnitude and degree of measured activity, and compounds were subsequently categorized based on their curve class.
Keywords: biased agonism, beta2-AR, beta-arrestin, GPCR, 7TMR, Tango, luminescence, MLSMR, MLPCN, NIH Roadmap, qHTS, NCGC
Potency is the fitted concentration of half-maximal effect.

Chain of Beta-2 adrenergic receptor (Homo sapiens) (P07550 whole entry, looked up): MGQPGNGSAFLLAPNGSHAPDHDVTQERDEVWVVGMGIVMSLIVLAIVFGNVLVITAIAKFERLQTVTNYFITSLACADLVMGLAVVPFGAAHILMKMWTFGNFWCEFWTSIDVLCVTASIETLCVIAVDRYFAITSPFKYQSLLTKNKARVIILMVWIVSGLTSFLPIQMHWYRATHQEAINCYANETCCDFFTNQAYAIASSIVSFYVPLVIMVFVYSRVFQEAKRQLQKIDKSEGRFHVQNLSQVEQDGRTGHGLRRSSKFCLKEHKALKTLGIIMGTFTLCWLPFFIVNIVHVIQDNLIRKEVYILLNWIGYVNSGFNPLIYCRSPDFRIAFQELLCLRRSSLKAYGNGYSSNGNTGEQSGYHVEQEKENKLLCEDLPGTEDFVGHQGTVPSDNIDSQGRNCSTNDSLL

Row | SMILES | activation [%] | Potency
1 | COc1ccc(CN2CCCC(C(=O)c3ccc(Cl)cc3)C2)cc1Cn1cccn1 (centres undefined) | 5.4 | –
2 | Cc1ccc2nc(N3C(=O)CNC3=S)sc2c1 | -2.5 | –
3 | COc1cc(-c2nc(-c3ccccc3)c(-c3cc([N+](=O)[O-])ccc3C)[nH]2)cc(OC)c1OC | -0.686 | –
4 | Cc1cccc(-n2ncc3c(Nc4c(C)n(C)n(-c5ccccc5)c4=O)ncnc32)c1 | -4.29 | –
5 | C=C(C)c1cccc(C(C)(C)NC(=O)NC(c2ccccc2)c2ccc(OC)cc2)c1 (centres undefined) | 8.73 | –
6 | COc1ccc(OCCCC(=O)Nc2nc(-c3ccccn3)cs2)cc1 | 9.17 | –
7 | Clc1ccc(OCc2nc(-c3ccccn3)n[nH]2)cc1 | -1.51 | –
8 | O=C(CNCc1ccccc1Cl)Nc1ccc2c(c1)OCCO2 | -0.278 | –
9 | CCOC(=O)N1CCN(Cc2c(F)cccc2F)CC1 | -2.4 | –
10 | CCCNC(=O)CN(c1ccccc1)S(=O)(=O)c1ccc(OC)c(OC)c1 | -3.31 | –
11 | COc1ccc(N2C(=O)C3C(C2=O)C(C(=O)c2ccccc2)N2CCCC32)cc1 (centres undefined) | -0.0662 | –
12 | C/C(=N\NC(=S)NCc1ccccc1)c1ccc2ccccc2c1OC(F)F | -2.23 | –
13 | CCC(Sc1nc2ccsc2c(=O)n1-c1ccc(Cl)c(C)c1)C(=O)NCc1ccco1 (centres undefined) | -1.32 | –
14 | CC(C)(O)C(=O)NN(C(=O)c1ccccc1)c1ccc2ccccc2c1 | -2.62 | –
15 | COc1ccccc1CN1C[C@@H]2C[C@@H](c3ccc4nsnc4c3)N3CCC[C@@]23C1=O | -1.58 | –
16 | COC(=O)N1C(=O)[C@@](c2ccc(OC)cc2)(C(C)C)N1C(=O)OC | -0.416 | –
17 | CCNC(=S)N/N=C/c1cccs1 | -3.28 | –
18 | C=CCNC(=S)N/N=C/c1ccc(-c2cc(Cl)ccc2Cl)o1 | -2.16 | –
19 | COc1ccccc1-[n+]1c(C)cc(/C=C2\Sc3ccccc3N2C)cc1C | 4.51 | –
20 | Cc1noc(/C=C/c2ccco2)c1S(=O)(=O)N1CCC(C(=O)N2CCc3ccccc3C2)CC1 | -3.07 | –
21 | Oc1c(CNc2ccccc2)cc(COCc2ccccc2)c2cccnc12 | -5.03 | –
22 | COc1ccc(NC(=S)Nc2ccccn2)c(OC)c1 | -1.86 | –
23 | O=C(COC(=O)c1cc(=O)c2ccccc2o1)Nc1ccc2ccccc2c1 | -3.15 | –
24 | CCOc1ccc(/C=N/NC(=S)NC2CC3CCC2C3)cc1 (centres undefined) | -0.951 | –
25 | Cc1ccc(-n2c(SCC(=O)NCc3ccco3)nc3c(sc4ccccc43)c2=O)cc1 | – | 13 µM (active)

Row | SMILES | activation [%] | Potency
26 | CC1S/C(=N/N=C2CCCCC2)NC1=O (centres undefined) | -1.28 | –
27 | Cc1cccc(NC(=S)N=Nc2c(O)n(CN3CCOCC3)c3ccccc23)c1C | -2.46 | –
28 | C/C(=N\NC(=S)NCCc1ccccc1)c1ccc(Cl)cc1Cl | -2.3 | –
29 | CCOc1ccc(N(CC(=O)Nc2cccnc2)S(=O)(=O)c2ccc(C)cc2)cc1 | -4 | –
30 | S=c1nc2ccccc2c2nc(-c3ccccc3)[nH]n12 | -2.79 | –
31 | O=C(CNc1cccc(Cl)c1)c1ccc(Br)cc1 | -2.41 | –
32 | CNC(=S)N/N=C(\C)c1ccccc1 | -1.21 | –
33 | COc1ccc(C2CC(c3ccccc3)=NN2C(=O)COC(=O)c2cccc(N)c2)cc1 (centres undefined) | 7.98 | –
34 | COc1ccccc1-n1c2nc3ccccc3nc2c2c(=O)n(-c3cc(C)cc(C)c3)cnc21 | -3.64 | –
35 | C/C(CS(=O)(=O)c1ccc(Cl)c(Cl)c1)=N/NC(N)=S | -1.93 | –
36 | CCOC(=O)c1sc(NC(=O)CSc2nnc(C(C)C)n2C)nc1C | -3.85 | –
37 | Cc1nc2ccc(NC(=O)CS(=O)(=O)c3ccccc3)cc2s1 | -1.85 | –
38 | CC(C)C(=O)COc1c2occc2cc2ccc(=O)oc12 | -4.07 | –
39 | COc1ccc2nc(NC(=S)N(C)C)sc2c1 | -2.69 | –
40 | Fc1ccccc1NC(=S)Nn1cnnc1 | -2.95 | –
41 | CC(=O)c1ccc(N2CCN(C(=O)C3CCCN(S(=O)(=O)c4c(C)[nH]c(=O)[nH]c4=O)C3)CC2)cc1 (centres undefined) | -4.9 | –
42 | O=S1(=O)Nc2c(ccc3cccnc23)-c2ccccc21 | -3.15 | –
43 | FC(F)(F)c1cnc(N2CCSCC2)c(Cl)c1 | -6.12 | –
44 | O=[N+]([O-])c1ccc(/C=C2\CCC(C3=CCCC3)=C2N2CCOCC2)cc1 | -1.92 | –
45 | Cc1ccc(C2(C)NC(=O)N(CC(=O)c3ccc4c(c3)OCCO4)C2=O)cc1 (centres undefined) | 4.6 | –
46 | COc1cc(CN2CCCCC2C(=O)Nc2ccc(Oc3ccccc3)nc2)ccc1O (centres undefined) | 6.3 | –
47 | CCOC(=O)/C(C#N)=C/Nc1ccsc1C(=O)OC | -3.19 | –
48 | CCN1CCN(C(=S)NC(=O)c2cccc(Br)c2)CC1 | -2.87 | –
49 | COc1ccc(CNc2nc(SCC(=O)NCc3ccco3)nc3ccccc23)cc1 | -0.667 | –
50 | COc1ccc(N(C(=O)CCl)C(C)(C(=O)Nc2c(C)cccc2C)c2ccccn2)cc1 (centres undefined) | 0.0836 | –

Row | SMILES | activation [%] | Potency
51 | CC(=O)c1sc(Nc2nc3ccc(F)cc3s2)nc1C | -2.59 | –
52 | Cc1cccnc1NC(=S)Nc1ccc(Br)cc1Cl | -1.9 | –
53 | S=C(N/N=C/c1ccco1)NC1CC2CCC1C2 (centres undefined) | -2.42 | –
54 | CCOc1ccccc1N=Nc1c(C)[nH]n(C(N)=S)c1=O | -1.78 | –
55 | CNc1cc(C)nc(-n2nc(C)cc2C)n1 | 0.533 | –
56 | Cc1ccc(CN2CCSCC2)c(C)c1 | -2.68 | –
57 | CCCn1c(-c2ccc(F)cc2)n[nH]c1=S | -4.3 | –
58 | CC(=O)Oc1ccc2cc(-c3ccccc3)c(=O)oc2c1 | -2.83 | –
59 | CCn1nnnc1SCC(=O)Nc1nc2ccc(OC)cc2s1 | -0.634 | –
60 | CC1CCCN(C(=O)Cn2nnc(-c3ccc(F)cc3)n2)C1 (centres undefined) | -0.544 | –
61 | COc1ccc(C2=NN(C(=O)/C=C/c3ccccc3)C(c3ccccc3)C2)c(OC(C)=O)c1 (centres undefined) | 1.88 | –
62 | COc1cccc(NC(=S)N/N=C2\CC(C)(C)Oc3ccc(O)cc32)c1 | -2.24 | –
63 | CC(NC(=O)NNC(N)=S)(C(F)(F)F)C(F)(F)F | -2.46 | –
64 | Cc1cccc(NC(=S)NC2CCCC2)n1 | -2.16 | –
65 | FC(F)(F)c1nc2ccccc2nc1N/N=C\c1ccccc1 | -2.93 | –
66 | CCCn1c(Nc2nc3ccccc3n2C)nc2ccccc21 | -2.95 | –
67 | CNC(=S)N/N=C/c1c(C)cccc1Cl | -3.5 | –
68 | COc1ccc(-c2cn3cccnc3n2)cc1F | -3.26 | –
69 | COc1ccc2c(c1)c(=O)c(C(=O)c1ccccc1)cn2Cc1ccc(C)cc1 | -0.974 | –
70 | O=C(N/N=C/c1cccs1)c1cncc(Br)c1 | -2.47 | –
71 | O=C(CN1CCN(Cc2ccccc2)CC1)c1ccc(Br)cc1 | -2.66 | –
72 | O=C(NCCOc1cccnc1)C1CCC(=O)N(Cc2ccccc2F)C1 (centres undefined) | -3.24 | –
73 | CCN1C(=O)C(CC(=O)Nc2ccc(OC)cc2)N(CCN2CCOCC2)C1=S (centres undefined) | -0.784 | –
74 | COc1ccc(/C=C(\C#N)C(=O)OCC(=O)NCc2ccccc2)cc1 | -4.17 | –
